The whole screen tested about 340,000 compounds, of which about 1,300 (0.38%) were called active. The sample holds actives, similar compounds and a random draw of the others, so the mix is not that of the screen. A number with no mark means an inactive call.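 Rule for the calls: active = maximum activity change below -70%; inconclusive = maximum activity change between -70% and -50%; inactive = maximum activity change above -50%.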
% is set by controls: 0 for no effect and ±100 for the full control effect.

Sequence of Voltage-gated inwardly rectifying potassium channel KCNH2 (Homo sapiens) (Q12809 whole entry, looked up, canonical isoform): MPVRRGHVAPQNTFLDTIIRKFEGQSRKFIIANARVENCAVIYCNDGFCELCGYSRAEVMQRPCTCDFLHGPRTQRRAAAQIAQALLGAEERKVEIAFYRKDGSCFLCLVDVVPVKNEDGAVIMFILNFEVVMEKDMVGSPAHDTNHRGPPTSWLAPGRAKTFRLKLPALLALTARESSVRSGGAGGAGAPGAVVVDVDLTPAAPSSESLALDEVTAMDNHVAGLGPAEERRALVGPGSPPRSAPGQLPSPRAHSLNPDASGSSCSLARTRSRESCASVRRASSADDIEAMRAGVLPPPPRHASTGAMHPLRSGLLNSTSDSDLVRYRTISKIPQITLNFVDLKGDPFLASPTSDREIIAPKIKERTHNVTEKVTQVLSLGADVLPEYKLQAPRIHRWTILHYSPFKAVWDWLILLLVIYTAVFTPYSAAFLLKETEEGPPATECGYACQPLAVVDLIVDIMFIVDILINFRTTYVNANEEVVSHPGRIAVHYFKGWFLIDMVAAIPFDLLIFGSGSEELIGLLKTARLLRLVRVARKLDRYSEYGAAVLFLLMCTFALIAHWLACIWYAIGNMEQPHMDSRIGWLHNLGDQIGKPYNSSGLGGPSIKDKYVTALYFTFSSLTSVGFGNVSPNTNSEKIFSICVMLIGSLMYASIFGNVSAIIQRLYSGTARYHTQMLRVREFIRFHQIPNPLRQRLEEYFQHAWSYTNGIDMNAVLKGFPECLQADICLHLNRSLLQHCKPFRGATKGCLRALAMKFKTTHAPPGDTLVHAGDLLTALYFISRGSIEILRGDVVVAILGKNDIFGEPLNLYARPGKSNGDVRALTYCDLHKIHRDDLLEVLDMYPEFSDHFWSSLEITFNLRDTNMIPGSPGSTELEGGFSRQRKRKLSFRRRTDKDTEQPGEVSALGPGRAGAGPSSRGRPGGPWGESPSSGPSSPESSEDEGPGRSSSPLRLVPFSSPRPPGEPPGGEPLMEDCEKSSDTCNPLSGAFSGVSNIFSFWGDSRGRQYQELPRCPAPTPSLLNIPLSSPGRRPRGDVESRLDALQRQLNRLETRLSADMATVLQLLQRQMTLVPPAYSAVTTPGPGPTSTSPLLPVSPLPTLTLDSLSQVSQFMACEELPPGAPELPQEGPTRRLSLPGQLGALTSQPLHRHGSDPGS

The test addresses Voltage-gated inwardly rectifying potassium channel KCNH2 (Homo sapiens) (UniProt Q12809). The test can be described thus: qHTS for Inhibitors of KCHN2 3.1: Wildtype qHTS. The conditions noted are these: U2OS, BacMam KCNH2, thallium flux FluxOr; at 1.84 µM; stronger effect = lower value. An excerpt:
Many antipsychotic drugs that inhibit the neurotransmitter dopamine also bind to hERG1 channel which might help explain their antipsychotic activity but also produces cardiac side effects. The discovery of the novel KCNH2 3.1 isoform offers a potential new target for the development of antipsychotic drugs without cardiac side effects. This proposal will use a high throughput thallium flux assay developed for KCNH2 to screen compounds that modulate the activity of KCNH2 3.1. The wild type KCNH2 channel will also be screened in parallel to help define the selective modulators of this KCNH2 3.1 potassium channel. The resulting compounds will be validated in electrophysiology experiments. The availability of animal models will allow future testing in vivo for effects on memory and other aspects of animal physiology linked with psychosis. NIH Chemical Genomics Center [NCGC] NIH Molecular Libraries Probe Centers Network [MLPCN] MLPCN Grant: MH096539 Assay Submitter (PI): James Barrow, Johns Hopkins University, Lieber Institute for Brain Development
U2OS cells were resuspended in cell media containing 10% fetal calf serum (FCS) at a concentration of 2 million cells / mL. The solution was treated with the Wild-type virus at 2.03 x 10^8 / mL and allowed to incubate at room temperature in the dark. After 4 hours of incubation, DMEM + 10% fetal bovine serum (FBS) was added to the cell solution. Three microliter was then dispensed into a 1536 tissue culture treated black assay plates which were incubated overnight at 37 C. Two microliter of loading buffer (HBSS + HEPES + Red40 dye quencher + FluxOr dye) was added and the assay plates were incubated for 45 min at room temperature in the dark. […] A stimulation buffer was added to the plate and the second kinetic read (2 min) was obtained. The rate constant was calculated from the kinetic reads and normalized to the positive and negative DMSO controls.
Background: In qHTS, concentration-response curves come from the screen itself.
Consider `C=CCNC(=O)c1sc(SC)cc1-c1ccc(Cl)cc1`, for which the activity change is -187% (active).

As for `O=C(NCc1ccco1)c1sc2cccc(F)c2c1Cl`, the activity change is -25.2%.

`COc1ccc(CCNC(=O)CCc2cn(C)c3ccccc23)c(OC)c1`: the activity change is 6.58%.

Take `Cc1ccc(OCC(=O)Nc2ccccc2C(=O)NC2CC2)cc1`: the activity change is 36.5%.

As for `Cc1nc2nc[nH]n2c(=O)c1C/C=C/c1ccccc1`, the activity change is 1.17%.

With `O=Nc1c(O)cc(O)c2ccccc12`, the activity change was -0.133%.

As to `Cc1ccc(S(=O)(=O)N(C)C)cc1NC(=O)COC(=O)/C=C/c1cccs1`, the activity change was -3.39%.

Consider `O=C(Nc1cccc(C(=O)O)c1)/C(=C\c1ccccc1)NC(=O)c1ccc(Br)o1`, for which the activity change is 9.44%.

On to `CC(C)NC(=O)Nc1ccc2c(c1)C(=O)N([C@H](C)CO)C[C@H](C)[C@@H](CN(C)Cc1ccc(C(F)(F)F)cc1)OCCCC[C@@H](C)O2`, for which the activity change is -10.8%.

For `C[C@H]1CN([C@@H](C)CO)C(=O)CCCn2cc(nn2)CO[C@@H]1CN(C)S(=O)(=O)c1cccc(C#N)c1`, the activity change was -15.1%.

Consider `CCC(c1nnnn1Cc1ccco1)N(CCc1ccccc1)Cc1cc2cccc(C)c2[nH]c1=O` (stereo unspecified), for which the activity change is -261% (active).

Regarding `Cc1ccc(S(=O)(=O)N2C[C@H]3C(=O)C[C@@H](c4cccc5ccccc45)N(S(=O)(=O)c4ccc(C)cc4)[C@H]3C[C@H]2c2ccc(Cl)cc2)cc1`, the activity change is 5.59%.

For `O=C(/C=C/c1ccc(Cl)cc1)N1CCN(c2ccccc2[N+](=O)[O-])CC1`, the activity change is -71.4% (active).

On to `CC(C)CC(=O)NC(=S)Nc1cc(C(=O)O)ccc1Cl`, for which the activity change was -19.3%.

Take `Cc1ccc2sc(N(CCN(C)C)C(=O)/C=C/c3cccs3)nc2c1C`: the activity change was -101% (active).

Regarding `COc1ccccc1C(=O)OCC(=O)NCCNC(=O)COC(=O)c1ccccc1OC`, the activity change was -4.76%.

In the case of `CCOc1ccc(NC(=O)CN2CCN(CC(=O)Nc3ccc(OC)cc3)CC2)cc1`, the activity change is -141% (active).

In the case of `CC1(C)Cc2cccc(OCC(=O)N3CCN(c4ccc([N+](=O)[O-])cc4)CC3)c2O1`, the activity change was -90.2% (active).

Consider `CCOC(=O)c1ccccc1OC(=O)Oc1ccccc1C(=O)OCC`, for which the activity change is -141% (active).

With `CN(C)CCN(C(=O)CN1C(=O)c2ccccc2C1=O)c1nc2cc3c(cc2s1)OCCO3`, the activity change was 8.23%.

Take `CSc1sc(C(=O)NNC(=O)c2ccc(Cl)cc2)c2c1C=CCC2`: the activity change is -2.11%.

Regarding `CC(NC(=O)c1ccco1)C(=O)Nc1nc(-c2ccccn2)cs1` (stereo unspecified), the activity change is -212% (active).

With `COc1ccc(OC)c(CN2CCN(C(=O)CNC(=O)c3cc(C)cc(C)c3)CC2)c1`, the activity change is -138% (active).

`C[C@@H]1CN([C@H](C)CO)C(=O)c2cc(-c3ccc(F)cc3)cnc2O[C@H]1CN(C)C(=O)c1ccc(F)cc1`: the activity change was 16.3%.

As for `O=C(COC(=O)c1ccc(F)cc1)Nc1ccc2c(c1)OCO2`, the activity change is -0.371%.

In the case of `O=C(CCN1CCCCC1)Nc1ccc(F)c(F)c1`, the activity change is -2.99%.

In the case of `CCn1c(C)nc2c1C(=O)c1ccccc1C2=O`, the activity change was -229% (active).

With `COC(=O)C(Cc1c[nH]c2ccccc12)NC(=O)CCNC(=O)c1ccco1` (stereo unspecified), the activity change is 0.0904%.

On to `O=C(COC(=O)CCc1c[nH]c2ccccc12)Nc1cccc(Cl)c1`, for which the activity change is -8.07%.

Take `O=C(NCC(c1cccs1)N1CCOCC1)c1cc(-c2ccccn2)nc2ccccc12` (stereo unspecified): the activity change was 0.99%.

On to `COc1ccc(CN2CCN(Cc3ccc(OC)c(OC)c3OC)CC2)cc1`, for which the activity change is 38.9%.

For `O=c1[nH]nc(Cc2ccccn2)c2ccccc12`, the activity change is -160% (active).

As to `CCOC(=O)CNC(=O)CN1C(=O)CCSc2ccccc21`, the activity change was 10.6%.

As to `CC1CN(C(=O)CCC(=O)NCc2cccnc2)c2ccccc2O1` (stereo unspecified), the activity change is -2.13%.

`O=C(NCCOc1ccccc1)N1[C@H]2CC[C@@H]1C=C(c1ccc(F)cc1OCc1ccccc1)C2`: the activity change was 2.38%.

Turning to `COc1cc(C(=O)N2CCN(C/C=C/c3ccccc3)CC2)cc(OC)c1C`, the activity change is -0.254%.

For `C[C@@H]1CN([C@@H](C)CO)C(=O)CCCn2cc(nn2)CO[C@H]1CN(C)S(=O)(=O)c1ccc(-n2cccn2)cc1`, the activity change is -21.9%.

With `O=C(C[C@H]1C[C@@H]2c3cc(NC(=O)C4CCC4)ccc3O[C@@H]2[C@H](CO)O1)NC1CCCCC1`, the activity change was -22.6%.

On to `CCN1CCCC1Cn1cnc2c([nH]c3cc(OC)ccc32)c1=O` (stereo unspecified), for which the activity change is 0.665%.

On to `O=C(COc1ccc(Br)cc1)OCC(=O)c1ccc[nH]1`, for which the activity change was -10.8%.

For `O=C(C1CCCO1)N1CCN(C(=O)C23CC4CC(CC(C4)C2)C3)CC1` (stereo unspecified), the activity change is -8.69%.

Consider `OC(COc1ccc(CN2CCSCC2)cc1)CN1CCCCC1` (stereo unspecified), for which the activity change is -2.59%.

Regarding `COc1cccc(NC(=O)N2CCC(NC(=O)C(Cc3cccc(C)c3)NC(C)=O)CC2)c1` (stereo unspecified), the activity change was -205% (active).

Regarding `O=C(NCc1nnnn1-c1ccc(Cl)cc1)c1ccc2c(c1)OCO2`, the activity change was -76.9% (active).

Turning to `O=C(CN1CCN(C(=O)c2cccc(F)c2)CC1)Nc1ccccc1F`, the activity change is 4.68%.

For `Cc1noc(C)c1COc1cccc(C(=O)Nc2cccnc2)c1`, the activity change is 7.71%.

For `C=CCn1nc(C(=O)OCC)cc1-c1sc(NC(=O)c2ccccc2)nc1C`, the activity change was 41.9%.

With `c1ccc(Cn2nnc3c(NCC4CC4)ncnc32)cc1`, the activity change was -10.7%.

As for `C/C=C(\C)C(=O)NCCN1C2=NC[C@H](Cc3ccc(O)cc3)N2C[C@@H]1Cc1ccc(OC)cc1`, the activity change is -2.93%.

In the case of `C/C(COc1ccccc1)=N\NC(=O)c1nnn(-c2nonc2N)c1-c1ccc(C)cc1`, the activity change is 4.6%.

Turning to `Clc1ccc(-c2cc(-c3ccccn3)on2)c(Cl)c1`, the activity change was -93.1% (active).

`CC1=C(N2CCN(c3ncccn3)CC2)CCC1=O`: the activity change is 2.31%.

In the case of `CNC(=O)NC(=O)C(C)N1CCN(C/C=C/c2ccccc2)CC1` (stereo unspecified), the activity change is 16.2%.

As for `COC(=O)Cn1nc(-c2ccccc2)c2cc(Cl)ccc21`, the activity change was -4.79%.

As for `COCCNC(=O)c1ccc(N2CCC3(CC2)OCCO3)c([N+](=O)[O-])c1`, the activity change is -4.71%.

As to `CCOC(=O)C1CCN(C(=O)c2ccc3c(=O)n4nc(Nc5ccccc5CC)sc4nc3c2)CC1`, the activity change is -22.8%.

Turning to `CCc1ccc(NC(=O)CN2CCC(C(=O)c3ccc(OC)cc3)CC2)cc1`, the activity change was 1.48%.

As to `Cc1cc2ccccn2c1C(=O)c1cccc(F)c1`, the activity change was -0.532%.

As to `Cc1c(NC(=O)COC(=O)/C=C/c2cccc(F)c2)c(=O)n(-c2ccccc2)n1C`, the activity change is 0.394%.

As to `Cc1ccc(C(=O)N/C(=C/c2ccc(-c3cccc([N+](=O)[O-])c3)o2)C(=O)NCCCN(C)C)cc1`, the activity change was -0.553%.

For the molecule `Cc1ccc([C@H]2C[C@H](O)[C@@H](n3cc(COC(=O)c4ccccc4)nn3)CN2C(=O)C2CCCCC2)cc1`, the activity change was -0.947%.

As for `Cc1ccc([C@H]2N[C@]3(CCCN(CC4CCCCC4)C3=O)[C@H]3C(=O)N(Cc4ccccc4)C(=O)[C@@H]23)cc1`, the activity change is 2.25%.

In the case of `N#Cc1ccc(OCC(=O)Nc2nc(-c3ccccn3)cs2)cc1`, the activity change is 19.3%.

For `Cc1csc(=O)n1CCC(=O)OCC(=O)Nc1ccc(N2CCOCC2)cc1`, the activity change is -7.46%.

Regarding `O=C(CCN1CCN(C/C=C/c2ccccc2)CC1)Nc1ccccc1Cl`, the activity change was -76.7% (active).

Consider `CCOc1ccc(S(=O)(=O)NCCC(=O)NNC(=O)c2ccc(F)cc2)cc1`, for which the activity change was -9.08%.

As for `COc1ccc(-c2ccc(CN3C(CC(C)C)C(=O)N(Cc4cn(CC5CCCCC5)nn4)CCS3(=O)=O)cc2)cn1` (stereo unspecified), the activity change is 16.3%.

On to `CN(C)C(CNC(=O)c1cc(Br)c(Br)s1)c1ccco1` (stereo unspecified), for which the activity change was 6.08%.

As for `CC(OC(=O)c1cccnc1Cl)C(=O)NC1CCCCC1` (stereo unspecified), the activity change is 10.4%.

Turning to `CC1(C)Cc2cccc(OCC(N)=O)c2O1`, the activity change is -15.1%.

Turning to `CSc1ncnc2c1ncn2CCCNCc1cccs1`, the activity change is 6.63%.

As to `COc1ccccc1C(=O)NCc1nnc(SC(C)C(=O)Nc2nccs2)n1C` (stereo unspecified), the activity change was -5.03%.

On to `O=C(CCN1CCN(C/C=C/c2ccccc2)CC1)Nc1cccc(F)c1`, for which the activity change was -92.1% (active).

Regarding `C[C@H]1CN([C@@H](C)CO)C(=O)CCCn2cc(nn2)CO[C@@H]1CN(C)S(=O)(=O)c1ccc(-n2cccn2)cc1`, the activity change was 12.7%.

Take `O=S(=O)(c1cccc(C(F)(F)F)c1)N1c2ccccc2-n2cccc2C1c1cccnc1` (stereo unspecified): the activity change is -12.2%.

Consider `C=CCNC(=S)N1CCc2[nH]c3ccccc3c2C1`, for which the activity change was 1.48%.

For the molecule `CN(C)/C=C(/C(=O)c1ccc(Cl)cc1)S(=O)(=O)c1ccccc1`, the activity change was 0.0109%.

`C[C@@H]1CN([C@H](C)CO)C(=O)CCCn2cc(nn2)CO[C@H]1CN(C)S(C)(=O)=O`: the activity change is -23.5%.

With `Fc1ccc2[nH]c3c(N4CCN(Cc5ccc6c(c5)OCO6)CC4)ncnc3c2c1`, the activity change was 22.8%.

For the molecule `COc1ccc(-n2nnnc2CNC(=O)c2ccc3ccccc3c2)cc1`, the activity change is -0.166%.

Consider `CCN1CCN(CC(=O)Nc2sc3c(c2C#N)CCC3)CC1`, for which the activity change was 5.2%.

Regarding `Cc1nn(-c2ncccn2)c2c1C(=O)CC(C)(C)C2Br` (stereo unspecified), the activity change was -151% (active).

Turning to `O=C(CN1CCN(CC(=O)Nc2ccc3c(c2)OCO3)CC1)Nc1ccc(F)cc1`, the activity change was -129% (active).

`Cc1ccc(S(=O)(=O)/N=C2\C=C(NS(=O)(=O)c3ccc(C)cc3)C(=O)c3ccccc32)cc1`: the activity change was 1.35%.

`COc1ccc(CN2C[C@H]3CON(C)[C@H]3C[C@H]2c2ccc(-c3cccc(F)c3)cc2)cc1`: the activity change is -20.5%.

Regarding `O=C(c1ccccc1)c1cc(-c2ccccn2)c(N2CCOCC2)s1`, the activity change is -186% (active).

Consider `CN(C(=O)c1cccc(NC(=O)Cc2cccc([N+](=O)[O-])c2)c1)C1CCCCC1`, for which the activity change was -17.3%.

Regarding `COC(=O)c1ccc(OC(=O)c2cnccn2)cc1`, the activity change is -0.0992%.

`CN(C)/C=C(/C(=O)c1ccccc1)S(=O)(=O)c1ccc(Cl)cc1`: the activity change is -7.44%.

On to `Cc1cc(C)c2cc(C#N)c(N3CCNCC3)nc2c1`, for which the activity change is 31.7%.

Regarding `CCC(C)NC(=O)c1ccc(N2CCC3(CC2)OCCO3)c([N+](=O)[O-])c1` (stereo unspecified), the activity change was -3.92%.

Source of the values: PubChem BioAssay AID720551 (National Center for Advancing Translational Sciences (NCATS), 2013).
